Measured values taken from article PMC11062922 (Nature Chemical Biology, 2023).

Each molecule was assayed on PRKAG1. Conditions: read-out: apparent Kd; compound concentrations:100 nM and 1000 nM (sheet 'Samples'); n = 1.
Set-up: species or system human, MV4-11 + K-562 + COLO205 + SK-N-BE2 + OVCAR-8

**Q.** `O=C1NC(=O)C(N2CCc3ccccc32)=C1c1ccccc1Cl` [SB-373598] was tested. Which potency estimated from few doses did it give?
**A.** 215 nM

**Q.** With `Cl.Cl.NCC(C(=O)Nc1cc(Br)c(-c2ccnc3[nH]ccc23)s1)c1ccccc1.NCC(C(=O)Nc1cc(Br)c(-c2ccnc3[nH]ccc23)s1)c1ccccc1` (centres unmarked) [GSK1269851A] as the molecule, how does the potency estimated from few doses read?
**A.** 416 nM

**Q.** `CC(C)N1CCC(n2cnc(-c3ccc(F)cc3)c2-c2ccnc(N)n2)CC1` [SB-223132] was tested. Which potency estimated from few doses did it give?
**A.** 884 nM

**Q.** `CNC(=O)c1ccccc1Nc1nc(Nc2ccc(N3CCOCC3)cc2)ncc1Cl.Cl` [GSK1576028A] was tested. Which potency estimated from few doses did it give?
**A.** 461 nM

**Q.** How did the potency estimated from few doses turn out when `CN1C[C@@H]2Cn3c(c(C4=C(c5cn(C)c6ccccc56)C(=O)NC4=O)c4ccccc43)C[C@H]2C1.Cl` [RO0320234-001] was run?
**A.** 352 nM

**Q.** Which potency estimated from few doses does the source give for `Cc1ccc2c(-c3ccncc3)c(-c3ccc(F)cc3)nn2c1.Cl` [GW461484A] here?
**A.** 560 nM

Each molecule was assayed on PRKAG2. Conditions: read-out: apparent Kd; compound concentrations:100 nM and 1000 nM (sheet 'Samples'); n = 1.
Set-up: species or system human, MV4-11 + K-562 + COLO205 + SK-N-BE2 + OVCAR-8

**Q.** With `O=C1NC(=O)C(N2CCc3ccccc32)=C1c1ccccc1Cl` [SB-373598] as the molecule, how does the potency estimated from few doses read?
**A.** 1390 nM

**Q.** How did the potency estimated from few doses turn out when `Cl.Cl.NCC(C(=O)Nc1cc(Br)c(-c2ccnc3[nH]ccc23)s1)c1ccccc1.NCC(C(=O)Nc1cc(Br)c(-c2ccnc3[nH]ccc23)s1)c1ccccc1` (centres unmarked) [GSK1269851A] was run?
**A.** 111 nM

**Q.** For `CC(C)N1CCC(n2cnc(-c3ccc(F)cc3)c2-c2ccnc(N)n2)CC1` [SB-223132], which potency estimated from few doses is on record?
**A.** 1040 nM

**Q.** How did the potency estimated from few doses turn out when `CNC(=O)c1ccccc1Nc1nc(Nc2ccc(N3CCOCC3)cc2)ncc1Cl.Cl` [GSK1576028A] was run?
**A.** 587 nM

**Q.** With `Cc1ccc2c(-c3ccncc3)c(-c3ccc(F)cc3)nn2c1.Cl` [GW461484A] as the molecule, how does the potency estimated from few doses read?
**A.** 417 nM

These molecules were tested on PRKCD. Conditions: read-out: apparent Kd; compound concentrations:100 nM and 1000 nM (sheet 'Samples'); n = 1.
Set-up: species or system human, MV4-11 + K-562 + COLO205 + SK-N-BE2 + OVCAR-8

**Q.** How did the potency estimated from few doses turn out when `NCCNS(=O)(=O)c1ccc(-c2ccnc3[nH]ccc23)cc1` [GSK977617A] was run?
**A.** 1080 nM

**Q.** With `O=C1NC(=O)C(N2CCc3ccccc32)=C1c1ccccc1Cl` [SB-373598] as the molecule, how does the potency estimated from few doses read?
**A.** 2190 nM

**Q.** `Cl.Cl.NCC(C(=O)Nc1cc(Br)c(-c2ccnc3[nH]ccc23)s1)c1ccccc1.NCC(C(=O)Nc1cc(Br)c(-c2ccnc3[nH]ccc23)s1)c1ccccc1` (centres unmarked) [GSK1269851A] was tested. Which potency estimated from few doses did it give?
**A.** 2130 nM

**Q.** With `CCn1c(-c2nonc2N)nc2c(C#CC(C)(C)O)nc(OCCN)cc21.CCn1c(-c2nonc2N)nc2c(C#CC(C)(C)O)nc(OCCN)cc21.Cl.Cl` [GSK902056A] as the molecule, how does the potency estimated from few doses read?
**A.** 373 nM

These molecules were tested on PRKCQ. Conditions: read-out: apparent Kd; compound concentrations:100 nM and 1000 nM (sheet 'Samples'); n = 1.
Set-up: species or system human, MV4-11 + K-562 + COLO205 + SK-N-BE2 + OVCAR-8

**Q.** `NCCNS(=O)(=O)c1ccc(-c2ccnc3[nH]ccc23)cc1` [GSK977617A] was tested. Which potency estimated from few doses did it give?
**A.** 1950 nM

**Q.** Which potency estimated from few doses does the source give for `O=C1NC(=O)C(N2CCc3ccccc32)=C1c1ccccc1Cl` [SB-373598] here?
**A.** 1580 nM

**Q.** For `Cl.Cl.NCC(C(=O)Nc1cc(Br)c(-c2ccnc3[nH]ccc23)s1)c1ccccc1.NCC(C(=O)Nc1cc(Br)c(-c2ccnc3[nH]ccc23)s1)c1ccccc1` (centres unmarked) [GSK1269851A], which potency estimated from few doses is on record?
**A.** 1130 nM

**Q.** Which potency estimated from few doses does the source give for `CCn1c(-c2nonc2N)nc2c(C#CC(C)(C)O)nc(OCCNC)cc21.Cl` [GSK949675A] here?
**A.** 1680 nM

**Q.** `CCn1c(-c2nonc2N)nc2c(C#CC(C)(C)O)nc(OCCN)cc21.CCn1c(-c2nonc2N)nc2c(C#CC(C)(C)O)nc(OCCN)cc21.Cl.Cl` [GSK902056A] was tested. Which potency estimated from few doses did it give?
**A.** 50.9 nM

What follows are molecules tested on PRKG1. Conditions: read-out: apparent Kd; compound concentrations:100 nM and 1000 nM (sheet 'Samples'); n = 1.
Set-up: species or system human, MV4-11 + K-562 + COLO205 + SK-N-BE2 + OVCAR-8

**Q.** Which potency estimated from few doses does the source give for `NCCNS(=O)(=O)c1ccc(-c2ccnc3[nH]ccc23)cc1` [GSK977617A] here?
**A.** 621 nM

**Q.** With `CCn1c(-c2nonc2N)nc2c(C#CC(C)(C)O)nc(OCCNC)cc21.Cl` [GSK949675A] as the molecule, how does the potency estimated from few doses read?
**A.** 1370 nM

**Q.** `CCn1c(-c2nonc2N)nc2c(C#CC(C)(C)O)nc(OCCN)cc21.CCn1c(-c2nonc2N)nc2c(C#CC(C)(C)O)nc(OCCN)cc21.Cl.Cl` [GSK902056A] was tested. Which potency estimated from few doses did it give?
**A.** 1230 nM

The molecules below were run on PRKX. Conditions: read-out: apparent Kd; compound concentrations:100 nM and 1000 nM (sheet 'Samples'); n = 1.
Set-up: species or system human, MV4-11 + K-562 + COLO205 + SK-N-BE2 + OVCAR-8

**Q.** With `NCCNS(=O)(=O)c1ccc(-c2ccnc3[nH]ccc23)cc1` [GSK977617A] as the molecule, how does the potency estimated from few doses read?
**A.** 487 nM

**Q.** `O=C1NC(=O)C(N2CCc3ccccc32)=C1c1ccccc1Cl` [SB-373598] was tested. Which potency estimated from few doses did it give?
**A.** 367 nM

**Q.** Which potency estimated from few doses does the source give for `Cl.Cl.NCC(C(=O)Nc1cc(Br)c(-c2ccnc3[nH]ccc23)s1)c1ccccc1.NCC(C(=O)Nc1cc(Br)c(-c2ccnc3[nH]ccc23)s1)c1ccccc1` (centres unmarked) [GSK1269851A] here?
**A.** 1890 nM

**Q.** For `CN1C[C@@H]2Cn3c(c(C4=C(c5cn(C)c6ccccc56)C(=O)NC4=O)c4ccccc43)C[C@H]2C1.Cl` [RO0320234-001], which potency estimated from few doses is on record?
**A.** 925 nM

**Q.** `CCn1c(-c2nonc2N)nc2c(C#CC(C)(C)O)nc(OCCN)cc21.CCn1c(-c2nonc2N)nc2c(C#CC(C)(C)O)nc(OCCN)cc21.Cl.Cl` [GSK902056A] was tested. Which potency estimated from few doses did it give?
**A.** 176 nM

The molecules below were run on PTK2B. Conditions: read-out: apparent Kd; compound concentrations:100 nM and 1000 nM (sheet 'Samples'); n = 1.
Set-up: species or system human, MV4-11 + K-562 + COLO205 + SK-N-BE2 + OVCAR-8

**Q.** How did the potency estimated from few doses turn out when `NCCNS(=O)(=O)c1ccc(-c2ccnc3[nH]ccc23)cc1` [GSK977617A] was run?
**A.** 335 nM

**Q.** For `O=C1NC(=O)C(N2CCc3ccccc32)=C1c1ccccc1Cl` [SB-373598], which potency estimated from few doses is on record?
**A.** 129 nM

**Q.** Which potency estimated from few doses does the source give for `Cl.Cl.NCC(C(=O)Nc1cc(Br)c(-c2ccnc3[nH]ccc23)s1)c1ccccc1.NCC(C(=O)Nc1cc(Br)c(-c2ccnc3[nH]ccc23)s1)c1ccccc1` (centres unmarked) [GSK1269851A] here?
**A.** 63.1 nM

**Q.** How did the potency estimated from few doses turn out when `CC(C)N1CCC(n2cnc(-c3ccc(F)cc3)c2-c2ccnc(N)n2)CC1` [SB-223132] was run?
**A.** 378 nM

**Q.** Which potency estimated from few doses does the source give for `CNC(=O)c1ccccc1Nc1nc(Nc2ccc(N3CCOCC3)cc2)ncc1Cl.Cl` [GSK1576028A] here?
**A.** 41.8 nM

**Q.** `CN1C[C@@H]2Cn3c(c(C4=C(c5cn(C)c6ccccc56)C(=O)NC4=O)c4ccccc43)C[C@H]2C1.Cl` [RO0320234-001] was tested. Which potency estimated from few doses did it give?
**A.** 193 nM

**Q.** `Cc1ccc2c(-c3ccncc3)c(-c3ccc(F)cc3)nn2c1.Cl` [GW461484A] was tested. Which potency estimated from few doses did it give?
**A.** 354 nM
